The list is not random: actives were taken first. Their share in the collection is about 2.4%.
Cruzain noTriton: qHTS Assay for Promiscuous and Specific Inhibitors of Cruzain (without detergent). purified cruzain, Z-FR-AMC fluorescence, no detergent. actives 2.3% (n = 200,000). Potency, µM, for inactives: max response, negative = inhibition, actives largely listed as inhibitors;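 further: plate controls were enzyme without inhibitor for no effect and buffer without enzyme for full effect; nearly all actives have a fitted effect of over 40% in size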
Target sequence (P25779 123-467 limits assumed): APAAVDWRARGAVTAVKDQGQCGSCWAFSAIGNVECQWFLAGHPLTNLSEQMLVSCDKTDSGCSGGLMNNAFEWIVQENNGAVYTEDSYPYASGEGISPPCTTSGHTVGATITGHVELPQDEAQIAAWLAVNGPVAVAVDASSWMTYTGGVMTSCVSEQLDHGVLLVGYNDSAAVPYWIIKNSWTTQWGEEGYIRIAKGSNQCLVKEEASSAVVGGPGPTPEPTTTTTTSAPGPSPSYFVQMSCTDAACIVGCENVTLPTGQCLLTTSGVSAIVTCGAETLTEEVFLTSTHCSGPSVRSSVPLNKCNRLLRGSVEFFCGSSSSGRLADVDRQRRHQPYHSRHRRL
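Detergent-free condition (0.00005% Triton X-100) in acetate buffer pH 5.5 with DTT. 1.5 nM enzyme and compound were pre-mixed 15 min, then 2 uM Z-FR-AMC substrate added; reaction progress from fluorescence change between first and third reads (60 s).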
Cruzain inh Det: qHTS Assay for Promiscuous and Specific Inhibitors of Cruzain (with detergent) | Cruzipain (Trypanosoma cruzi), P25779 | purified cruzain, Z-FR-AMC fluorescence, 0.01% Triton | Potency, µM, for the others: max response, negative = inhibition, usual class: inhibitors | actives 0.43% (n = 200,000) | AID 1478, 2009;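 further: plate controls were neutral wells for no effect and buffer without enzyme for full effect; nearly all actives have a fitted effect of over 40% in size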
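Enzyme 1.5 nM, Z-FR-AMC 2 uM, NaOAc 100 mM pH 5.5, DTT 5 mM, Triton X-100 0.01%; 15 min RT compound preincubation; kinetic ex360/em450, 60 s delta.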
* hit, by the source's call; ? = inconclusive; ! = not active in a repeat. The call rests on the fitted dose curve; in most records, active means well fitted curve in the direction sought with a large enough effect; inconclusive means small, poorly fitted or top-dose-only effect, or another doubt; inactive means no such curve, though single readings can be large; an effect the other way counts as inactive or inconclusive. Potency means the concentration at half of the fitted maximal effect.

SMILES	Cruzain noTriton	Cruzain inh Det
CSc1cccc(NC(=O)CN2C(=O)COc3ccc(Cl)cc32)c1	-19%	-9%
O=C(COc1ccccc1)Nc1ccc([N+](=O)[O-])cc1	-6%	0%
CCOc1ccc(NC(=O)Cn2cc(S(=O)(=O)NC)c(S(=O)(=O)NC)c2)cc1	16%	-2%
COC(=O)c1cc2oc3ccccc3c2n1Cc1ccc(Cl)cc1	-8%	-3%
Ic1ccc2c(c1)N(c1ccccc1)c1cc(Nc3ccc4nc5ccc(I)cc5[n+](-c5ccccc5)c4c3)ccc1N2	3.2µM*	-2%
CC(C)CC(C(=O)OCC(=O)Nc1ncc(Cl)cc1Cl)N1C(=O)c2ccccc2C1=O (stereo not given)	?	-21%
COP(=O)(OC)O/C(=C\Cl)c1cc(Cl)c(Cl)cc1Cl	6%	0%
CCCCOc1ccc(N2C(=O)CC(N(O)c3ccccc3)C2=O)cc1 (stereo not given)	20µM*	2%
CCC(C)NC(=O)CSc1nc2n[nH]c(C)c2c(=N)n1-c1ccc(C)c(Cl)c1 (stereo not given)	-9%	-2%
Cc1ccc(-c2nnc3ccccc3c2C(=O)Nc2ccccc2F)cc1	25µM*	0%
O=C(Nc1ncc(Cc2ccccc2Cl)s1)c1ccc([N+](=O)[O-])cc1	?	-2%
Cc1ccccc1Cn1c(SCc2ccc(C(=O)NC3CCCC3)cc2)nc2ccncc21	-11%	-4%
O=c1c2ccc(Cl)cc2[nH]c(=S)n1CCC1=CCCCC1	20µM*	-1%
Cc1cc(N2CCCCC2)nc2ccc(NC(=O)c3cccc(Cl)c3)cc12	-11%	-10%
Nc1ccc2c(c1)C/C(=C/c1ccco1)C2=O	?	-15%
Nc1nc2c(ncn2[C@@H]2C=C[C@@H](CO)C2)c(=O)[nH]1	3%	3%
COC(=O)C1=C(c2ccccc2)c2ccccc2S(=O)(=O)N1CC(=O)Nc1cccc(C(C)=O)c1	-7%	-7%
CCOC(=O)c1cc(S(=O)(=O)NCc2ccc(Cl)cc2)[nH]n1	-14%	0%
N#C/C(=C\c1ccccc1[N+](=O)[O-])c1nc(C2CC2)cs1	7%	-7%
Cc1ccc2c(C)c(C(=O)N(Cc3ccc(Cl)cc3)C3CCS(=O)(=O)C3)oc2c1 (stereo not given)	28%	-8%
O=C(Nc1nc2ccc(Cl)cc2s1)c1ccc(Br)o1	20µM*	0%
O=[N+]([O-])c1cccc(-c2nc(-c3cccs3)c(-c3cccs3)[nH]2)c1	?	-1%
CCCn1c(=N)c(C(=O)NCc2cccnc2)cc2c(=O)n3ccccc3nc21	-11%	-9%
COC(=O)NC(=S)Nc1ccc(Oc2ccc(Cl)cc2)c(Cl)c1	-7%	-7%
Cc1cccc(-c2nnc(SCC(=O)Nc3ccc(C)c(C)c3)o2)c1	-11%	-1%
SMILES	Cruzain noTriton	Cruzain inh Det
C=CCn1c(-c2oc3nc(-c4ccccc4)cc(-c4ccccc4)c3c2N)n[nH]c1=S	25µM*	-11%
CN(C)CCNC(=O)c1cc2c(=O)n(C)c3ccccc3c2n1C	?	25µM*
COc1ccc(/C=C/C(=O)OCC(=O)Nc2cc(C(F)(F)F)ccc2Cl)cc1	25µM*	-9%
O=C(c1cc2sccc2n1Cc1ccccc1)N1CCN(c2nc3ccccc3s2)CC1	7.9µM*	-4%
CCc1ccc(S(=O)(=O)c2c(C(=O)c3ccc(C)c(C)c3)cnc3ccccc23)cc1	13µM*	-3%
CCOC(=O)c1cnc2c(OC)cccc2c1Nc1cccc(O)c1	-14%	-2%
c1cc2ccc3cccc4ccc(c1)c2c34	-13%	-1%
O=C1NC(=O)C(=Cc2cn(CCOc3ccc4c(c3)OCO4)c3ccccc23)C(=O)N1	?	0%
Cc1ccc2c(c1)[nH]c1c(=O)n(CCC3=CCCCC3)cnc12	20µM*	4%
Cc1ccc(-n2c(C)cc(/C=N/NC(=O)CC3(C)OCCO3)c2C)cc1	-2%	-7%
CC(=O)c1ccc2c(c1)C1C=CCC1C(c1ccncc1)N2 (stereo not given)	30%	-10%
COc1cc2c(cc1NC(=O)c1cccc([N+](=O)[O-])c1)oc1ccccc12	16µM*	-1%
COc1ccc(C2c3c(-c4ccccc4O)n[nH]c3C(=O)N2CCc2ccc(OC)c(OC)c2)cc1 (stereo not given)	6%	-5%
COc1cc(/C=c2\sc3n(c2=O)CCCN=3)ccc1O	-2%	-4%
Cc1ccc(O)c(C2=Nc3ccccc3N=C(c3ccc([N+](=O)[O-])cc3)C2)c1	20µM*	-8%
